HT1080 IDH1KD tx = HT-1080 IDH1 knockdown cell toxicity (counter line) | HT-1080 IDH1 knockdown viability, ATP luminescence, 48 h | Potency, µM (doses to about 46.1 µM), inactives show top-dose activity, negative = toxicity, actives largely listed as cytotoxic | actives 2% (n = 360,000);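 also: 0% = DMSO wells and -100% = cell-free medium wells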
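CellTiter-Glo luminescence after 48 h compound exposure at 37 degrees C of IDH1-knockdown HT-1080 cells in 5% FBS RPMI. %Activity scaled between DMSO wells and cell-free media wells, with curves fitted and assigned curve classes.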
HT1080-NT tox = kills 2HG-producing HT-1080-NT fibrosarcoma cells. HT-1080-NT fibrosarcoma viability, CellTiter-Glo ATP luminescence, 48 h. Potency, µM (highest dose often 46.1 µM), for inactives: at the highest dose activity, negative = less viability, hits mostly cytotoxic. actives 1.6% (n = 360,000). AID 686970;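 also: NT is the 2HG producing partner of a matched IDH1 knockdown line; 0% = DMSO-treated cells and -100% = media-only wells without cells; nearly all actives have a fitted effect of over 55% in size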
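Compounds were tested in concentration-response format on HT-1080-NT cells for 48 hours at 37 degrees C. Cell viability came from CellTiter-Glo luminescence; curves were classified by r2, response magnitude and activity.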
SW480 rerep = DNA re-replication induction in SW480 cells | SW480 DNA re-replication, Hoechst DNA content imaging, 48 h | actives 1.8% (n = 340,000) | Potency, µM (titrated, usually from 46.1 µM), for inactives: top-dose re-replication activation, most hits filed as activators; also: % of control where 0% means no effect; nearly all actives have a fitted effect of over 55% in size
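First, 250 cells per well were seeded. Next, compound or vehicle (23 nL) was pinned in, plates sat 48 hr at 37 C. Finally Hoechst was added for 40 min before fluorescence scanning.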
KB-3-1 tox = kills parental KB-3-1 adenocarcinoma cells; KB-3-1 viability, CellTiter-Glo ATP luminescence, 72 h; Potency, µM (titrated, usually from 46.1 µM), actives largely listed as cytotoxic; actives 1.4% (n = 400,000); AID 1347075; also: % is scaled to controls: 0 for no effect and ±100 for the full control effect; nearly all actives have a fitted effect of over 60% in size
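Here the drug-naive KB-3-1 line serves as comparator for MDR sub-line selectivity; cells received compound titrations, 72 h at 37 °C, then CellTiter-Glo readout.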
KB-V1 cytotox = kills drug-selected multidrug resistant KB-V1 cells; KB-V1 MDR cells viability, CellTiter-Glo, 72 h; actives 3.4% (n = 400,000); AID 1347076; Potency, µM (series often up to 46.1 µM), hits mostly cytotoxic; also: % is scaled to controls: 0 for no effect and ±100 for the full control effect; nearly all actives have a fitted effect of over 60% in size
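KB-V1 cells (P-gp-expressing MDR subline of KB-3-1) in phenol-red-free DMEM with 10% FBS were exposed to library compounds over a concentration series for 72 h at 37 degrees C. Viability read by CellTiter-Glo luminescence; concentration-effect curves fitted after normalization.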
MCF10A rerep = DNA re-replication induction in MCF 10a cells; MCF 10A DNA re-replication, Hoechst nuclear intensity, 48 h; Potency, µM (series often up to 46.1 µM), without a hit: at the top dose activity, positive = re-replication, actives largely listed as activators; actives 2.9% (n = 350,000); also: % of control where 0% means no effect; nearly all actives have a fitted effect of over 50% in size
An asterisk follows results filed as active; [ ] = another dose, or the depositor's remark. Sampled rows, rich in hits. Any-hit rate of the full collection: about 7.9%. Calls follow the shape of the dose curve; as a rule, active = well fitted curve in the direction sought with a large enough effect; inconclusive = small, poorly fitted or top-dose-only effect, or another doubt; inactive = no such curve, though single readings can be large; an effect the other way counts as inactive or inconclusive. Potency is read from the fitted curve at half-maximal effect.

For CC(=O)Nc1cccc(NC(=O)/C=C/c2ccc(S(=O)(=O)N3CCOCC3)cc2)c1 the results were HT1080 IDH1KD tx -4%, HT1080-NT tox -6%, SW480 rerep 19%, KB-3-1 tox inactive, KB-V1 cytotox inactive and MCF10A rerep 15%.
NC(Cc1ccc(F)cc1)c1csc(Nc2cc(NCc3ccco3)ncn2)n1 (centres undefined) was read as HT1080 IDH1KD tx 16µM*, HT1080-NT tox 18µM*, KB-3-1 tox inactive and KB-V1 cytotox inconclusive.
COc1ccc(CCNC(=O)CSCC(=O)Nc2ccccc2)cc1OC was read as HT1080 IDH1KD tx -2%, HT1080-NT tox -2%, SW480 rerep -9%, KB-3-1 tox inactive, KB-V1 cytotox inactive and MCF10A rerep 0%.
COc1ccc(-c2noc(C3CCCN(S(=O)(=O)c4ccc(C)c(Cl)c4)C3)n2)cc1OC (centres undefined) was read as HT1080 IDH1KD tx 25%, HT1080-NT tox 9%, SW480 rerep 2%, KB-3-1 tox inactive, KB-V1 cytotox 3.7µM* and MCF10A rerep inconclusive.
For O=C(CN(CCc1ccccc1)C(=O)CNS(=O)(=O)c1ccccc1)NCC1CCCO1 (centres undefined) the results were HT1080 IDH1KD tx 10%, HT1080-NT tox 7%, SW480 rerep -4%, KB-3-1 tox inactive, KB-V1 cytotox inactive and MCF10A rerep -4%.
For CCCn1c(O)c(N=NC(=O)c2cccnc2)c2cc(Br)ccc21 the results were HT1080 IDH1KD tx -22%, HT1080-NT tox 18µM*, SW480 rerep inconclusive, KB-3-1 tox inactive, KB-V1 cytotox inconclusive and MCF10A rerep inconclusive.
For O=S(=O)(Nc1ccc(C(O)(C(F)(F)F)C(F)(F)F)cc1)c1ccc(Cl)c2nonc12 the results were HT1080 IDH1KD tx 15µM*, HT1080-NT tox 21µM*, KB-3-1 tox inconclusive and KB-V1 cytotox inconclusive.
For CCC1=NN(C(=O)C(=O)Nc2ccc(OC)cc2)C(O)(C(F)(F)F)C1 (centres undefined) the results were HT1080 IDH1KD tx 5µM*, HT1080-NT tox 8.9µM*, SW480 rerep -1%, KB-3-1 tox inactive, KB-V1 cytotox inactive and MCF10A rerep -5%.
`CC(=O)N(C)C1=C(N2CCOCC2)C(=O)c2ccccc2C1=O` gave HT1080 IDH1KD tx 0.89µM*, HT1080-NT tox 1.6µM*, SW480 rerep inconclusive, KB-3-1 tox 1.2µM*, KB-V1 cytotox 12µM* and MCF10A rerep 0.73µM*.
Screening CCOc1ccc(C(=O)Nc2cccc3ncccc23)cc1Br returned HT1080 IDH1KD tx 0%, HT1080-NT tox -4%, SW480 rerep 64%, KB-3-1 tox inactive, KB-V1 cytotox inactive and MCF10A rerep 0.58µM*.
`CCN1CCCC1CN(Cc1cc2ccc(C)cc2[nH]c1=O)C(=S)Nc1ccc(F)cc1` (centres undefined) gave HT1080 IDH1KD tx -2%, HT1080-NT tox 5%, SW480 rerep -5%, KB-3-1 tox inactive, KB-V1 cytotox inactive and MCF10A rerep 6.5µM*.
For COc1ccc(OC)c(NC(=O)C2CCN(Cc3cnn(-c4ccccc4)c3-n3cccc3)CC2)c1 the results were HT1080 IDH1KD tx inconclusive, HT1080-NT tox -2%, SW480 rerep inconclusive, KB-3-1 tox inactive, KB-V1 cytotox 8.2µM* and MCF10A rerep 13%.
For O=C(CSc1nnc(-c2ccco2)n1Cc1ccco1)N1CCOCC1 the results were HT1080 IDH1KD tx 3%, HT1080-NT tox 2%, SW480 rerep -7%, KB-3-1 tox inactive, KB-V1 cytotox inactive and MCF10A rerep -7%.
Cc1ccc(-c2nnc(SCC(=O)Nc3ccccc3F)o2)cc1 was read as HT1080 IDH1KD tx 21µM*, HT1080-NT tox 13µM*, SW480 rerep -6%, KB-3-1 tox 5.2µM*, KB-V1 cytotox 8.2µM* and MCF10A rerep -3%.
`CCNC(=O)OCCC12CC3CC(CC(C3)C1)C2` gave HT1080 IDH1KD tx 12%, HT1080-NT tox 10%, SW480 rerep -2%, KB-3-1 tox inactive, KB-V1 cytotox inactive and MCF10A rerep -6%.
CCOC(=O)CSc1nnc(CNC(=O)c2ccccc2OC)n1-c1ccc(OC)cc1 was read as HT1080 IDH1KD tx 22%, HT1080-NT tox 2%, SW480 rerep -4%, KB-3-1 tox inactive, KB-V1 cytotox inactive and MCF10A rerep 2%.
Screening OC1(c2cccc(C(F)(F)F)c2)CCN(c2ncnc3c2[nH]c2ccc(F)cc23)CC1 returned HT1080 IDH1KD tx 18µM*, HT1080-NT tox 23µM*, SW480 rerep inconclusive, KB-3-1 tox inactive, KB-V1 cytotox inactive and MCF10A rerep inconclusive.
CN(C)CCCNC1=CC(=O)OC12CCCCC2 was read as HT1080 IDH1KD tx 8%, HT1080-NT tox 3%, SW480 rerep -2%, KB-3-1 tox inactive, KB-V1 cytotox inactive and MCF10A rerep 3%.
For CN(CC(=O)NCCc1ccc(S(N)(=O)=O)cc1)Cc1ccc(Cl)cc1Cl the results were HT1080 IDH1KD tx -10%, HT1080-NT tox -28%, SW480 rerep -11%, KB-3-1 tox inconclusive, KB-V1 cytotox 16µM* and MCF10A rerep -2%.
Cc1nn(-c2ccccc2)c(Cl)c1C(=O)NCc1cccs1 was read as HT1080 IDH1KD tx 27%, HT1080-NT tox 14%, SW480 rerep -3%, KB-3-1 tox inactive, KB-V1 cytotox 15µM* and MCF10A rerep 16%.
For O=S1(=O)c2cccc3cccc(c23)N1Cc1nnc(-c2ccccc2Br)o1 the results were HT1080 IDH1KD tx inconclusive, HT1080-NT tox -1%, SW480 rerep 7%, KB-3-1 tox inactive, KB-V1 cytotox inconclusive and MCF10A rerep inconclusive.
Cc1ccc(S(=O)(=O)N2CCC(C(=O)N3CCC(C(=O)NCc4cccnc4)CC3)CC2)cc1 was read as HT1080 IDH1KD tx 8%, HT1080-NT tox 0%, SW480 rerep 0%, KB-3-1 tox inactive, KB-V1 cytotox inactive and MCF10A rerep 1%.
For COc1ccc2sc(-c3ccccc3OC)c(C#CC(C)(C)O)c2c1 the results were HT1080 IDH1KD tx 0%, HT1080-NT tox -6%, SW480 rerep -6%, KB-3-1 tox inactive, KB-V1 cytotox inactive and MCF10A rerep 91%.
For Cc1ccc(C(=O)NCc2ccc(N3CCN(C(=O)OC(C)(C)C)CC3)cc2)cc1 the results were HT1080 IDH1KD tx 10%, HT1080-NT tox 7%, SW480 rerep -10%, KB-3-1 tox inactive, KB-V1 cytotox 3.7µM* and MCF10A rerep 7%.
